MARV entry inh = qHTS for inhibitors of binding or entry into cells for Marburg Virus | Marburg virus pseudotyped entry inhibition, cell reporter | Potency, µM (highest dose often 37.8 µM), for inactives: top-dose activity change, negative = inhibition, most hits filed as inhibitors | actives 1.8% (n = 300,000); calls by dose curve; tested in HEK293 cells; note: potency is the fitted concentration of half-maximal effect; % is set by controls: 0 for no effect and ±100 for the full control effect
LASV entry inh = qHTS for Inhibitors of binding or entry into cells for Lassa Virus; Lassa virus pseudotype entry inhibition, cell reporter; actives 1.2% (n = 300,000); AID 540256, 2011; Potency, µM (top dose mostly 37.9 µM), inactives show top-dose activity change, negative = inhibition, hits mostly inhibitors; calls by dose curve; tested in HEK293 cells; note: potency is the fitted concentration of half-maximal effect; % is set by controls: 0 for no effect and ±100 for the full control effect; nearly all actives have a fitted effect of over 50% in size
Shiga toxin inh = A qHTS for Small Molecule Inhibitors of Shiga Toxin | inhibition, % at 38.7 µM | actives 9.2% (n = 290,000) | Vero cells, Shiga toxin protein synthesis inhibition reporter; in the data active = inhibition mostly above about 28%, no sharp cut-off; inactive = mostly below about 43%; note: 0% is about no effect
CHX counter-1 = Cycloheximide Counterscreen for Small Molecule Inhibitors of Shiga Toxin. cell reporter, cycloheximide protein synthesis inhibition counterscreen. max response, %. actives 12% (n = 300,000); in the data active = max response mostly above about 13%, no sharp cut-off; inactive = mostly below about 14%; note: read at 38.3 µM for the half of the compounds with a filed dose; 0% is about no effect
Vaccinia Venus = qHTS for Stage-Specific Inhibitors of Vaccinia Orthopoxvirus: Venus Reporter Primary qHTS; Vaccinia virus Venus reporter expression, fluorescence; Potency, µM (series often up to 36.5 µM), for inactives: at the highest dose activity change, negative = inhibition, usual class: inhibitors; actives 0.46% (n = 330,000); calls by dose curve; tested in A549 cells; note: potency is the fitted concentration of half-maximal effect; % is set by controls: 0 for no effect and ±100 for the full control effect; nearly all actives have a fitted effect of over 30% in size
Vaccinia mCherry = qHTS for Stage-Specific Inhibitors of Vaccinia Orthopoxvirus: mCherry Reporter Primary qHTS | Vaccinia virus mCherry reporter infection, fluorescence | Potency, µM (top dose mostly 36.5 µM), for the others: top-dose activity change, negative = inhibition, most hits filed as inhibitors | actives 0.63% (n = 310,000); calls by dose curve; tested in A549 cells; note: potency is the fitted concentration of half-maximal effect; % is set by controls: 0 for no effect and ±100 for the full control effect; nearly all actives have a fitted effect of over 35% in size
CHX counter-2 = Cycloheximide Counterscreen for Small Molecule Inhibitors of Shiga Toxin (Confirmatory); Cycloheximide counterscreen, protein synthesis reporter, Shiga toxin assay; actives 3% (n = 510); shares compounds with Shiga toxin inh; Potency, µM (series often up to 38.3 µM), without a hit: top-dose activity (activation), hits mostly activators; calls by dose curve; note: potency is the fitted concentration of half-maximal effect; 0% is about no effect
Numbers without * were called inactive; i = inactive; ? = inconclusive; . = no result given; [ ] = another dose, or the depositor's remark. The full list was thinned out, with hits kept by preference.

SMILES	MARV entry inh	LASV entry inh	Shiga toxin inh	CHX counter-1	Vaccinia Venus	Vaccinia mCherry	CHX counter-2
COc1cccc(C(=O)NNC(=O)C2CC(C)=C(C)CC2C(=O)O)c1 (centres undefined)	-17%	5%	37*	2	?	.	-1%
CCCc1cc(=O)[nH]c(SCC(=O)Nc2cc(C)on2)n1	-24%[46.1 µM]	5%[46.1 µM]	19	1	-9%	-17%	.
OC1C[N+]2(CCCCC2)C1	0%	13%	30*	-2	-1%	-9%	-2%
c1ccc(OCCCn2ccnc2)cc1	4%[46.1 µM]	3%[46.1 µM]	42*	4	-12%	i	0%
CC(=O)c1sc(-c2ccccn2)nc1C	.	.	32*	14	.	.	3%
O=c1cc(-c2cccc(F)c2)[nH]c2ccccc12	?	?	-22	5	?	i	.
N#Cc1ccc(C#Cc2ccc3oc4ccccc4c(=O)c3c2)cc1	.	.	.	.	-16%	i	.
CC(C)NC(=O)C1CCC(Cn2c(=O)c3sccc3n(CC(=O)NCc3ccccc3)c2=O)CC1 (centres undefined)	.	?	.	.	-3%	-5%	.
Cc1cc(N/C=C\c2nnnn2-c2ccccc2)no1	13%	7%	30*	7	-8%	-11%	?
C=CC[C@@]1(C(=O)OC)C=C[C@@H](C)[C@H](c2ccccc2Br)N1C(=O)C(F)(F)F	-11%[14.2 µM]	2%[14.3 µM]	.	.	.	.	.
O=c1[nH]cc(F)c(=O)n1C1OC(CO)C(O)C1O (centres undefined)	.	.	.	.	-2%	-5%	.
Cn1c(=O)c2ncn(CC(=O)NCCOc3ccccc3)c2n(C)c1=O	15%	4%	27*	5	.	.	0%
C(=C\c1ccc2ccccc2n1)/c1ccc2ccccc2n1	.	.	.	.	-4%	-6%	.
CC(C)c1nc(SCC(=O)Nc2ccc(N3CCOCC3)cc2)c2ccccc2n1	-23%	?	-9	-1	.	.	.
COc1cc(C2C(S(=O)(=O)c3ccccc3)CON2C)ccc1OCc1ccc(F)cc1 (centres undefined)	?	9%	43*	12	5%	3%	5%
Cc1ccc(NC(=O)N(Cc2cccnc2)Cc2ccco2)cc1C	?	?	-5	-4	.	.	.
O=C(NCc1ccc2c(c1)OCO2)C1CC(=O)N(CCc2ccc(F)cc2)C1 (centres undefined)	1%[46.1 µM]	11%	-6	-6	-6%	-2%	.
O=C(CSc1ccc2c(c1)OCCO2)Nc1ccc(Br)cn1	22%	0%	-5	9	?	?	.
COc1ccc(C(=O)Nc2cccc(C(=O)N3CCN(C)CC3)c2)cc1	-16%	12%	37*	15	-14%	.	1%
COc1cc(-n2nnnc2SC)c(OC)cc1Cl	.	.	47*	10	.	.	-1%
Cc1cc(C)n(-c2cc(N3CCOCC3)ncn2)n1	.	.	31*	-2	-9%	i	-4%
COc1cccc(CN2CCN(CC(=O)NCCc3ccccc3)CC2)c1	?	-14%	-3	9	-5%	-5%	.
CCCNC(=O)c1ccc2snnc2c1	1%	-7%	29*	5	0%	.	-2%
Nc1sc(-c2ccccc2)cc1C(=O)N1CCNCC1	.	.	.	.	14%	?	.
CC(=O)Nc1ccc(NC(=O)Cc2ccc(F)cc2)cc1	.	.	-2	4	.	.	.
CCOC(=O)c1c(NC(=O)c2cc(-c3ccc(Cl)s3)nc3ccccc23)sc(C(N)=O)c1C	5%	0%	10	-4	1%	i	.
COc1ccccc1C(=O)CSc1nccn1C	5%[46.1 µM]	0%	22*	17	-7%	-21%	5%
